The values below come from PubChem BioAssay.

SMILES strings stand for the structures. Results filed as inconclusive are left out. Calls of active or inactive are those of the source.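 The calls were made as follows, unless noted: active = binding below the plate cutoff, the plate median minus 3 SD, with a reading above zero; inconclusive = below the plate cutoff but reading exactly zero; inactive = the rest.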

The nature of experiment [1]: rapamycin-like changes in RPL19A-GFP expression – cell-based, S. cerevisiae, multiplex flow cytometry, primary screen (AID 1862; in the data active = percent of DMSO control GFP below about 86%;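 also: lower values mimic rapamycin by blocking the RPL19A rise seen in DMSO cells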). Conditions: S. cerevisiae RPL19A-GFP strain, flow cytometry fluorescence, 3 h; at 10 µM; stronger effect = lower value.
Experiment [2] can be described thus: TOR pathway GLN3 branch reporter MEP2-GFP changes – S. cerevisiae, multiplex flow cytometry, primary screen (AID 1867;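 active = GFP response, as percent of the DMSO control, above the screen-wide mean plus 3 SD, about 139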;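 also: median GFP channel fluorescence of barcode-gated MEP2-GFP cells measured by flow cytometry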). To be noted: S. cerevisiae MEP2-GFP strain, 3 h, at 10 µM, stronger effect = higher value, 100% means same as DMSO wells.
Experiment [3] can be described thus: TOR pathway RTG branch CIT2 reporter changes – S. cerevisiae, GFP fusion, multiplex flow cytometry, primary screen (AID 1870;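 active = percent response above a set limit, the screen-wide mean plus 3 SD, cut at about 130% in these data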;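 also: barcoded CIT2-GFP strain pooled with four other GFP strains with rapamycin as positive control; median GFP fluorescence per well over plate mean of DMSO wells so 100% = DMSO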). Conditions: S. cerevisiae CIT2-GFP expression, 3 h, at 10 µM, stronger effect = higher value.
Experiment [4] can be described thus: TOR pathway LAP4-GFP level changes – S. cerevisiae, multiplex flow cytometry, primary screen (AID 1873;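 active = GFP signal, as percent of the solvent control, above the screen mean plus 3 SD, about 149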). Conditions: S. cerevisiae LAP4-GFP expression, 3 h, at 10 µM, stronger effect = higher value.
The nature of experiment [5]: yeast AGP1-GFP level changes, GLN3 branch – cell-based, multiplex flow cytometry, S. cerevisiae, primary screen (AID 1887;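 active = GFP signal above the screen-wide mean plus 3 SD, that is over about 124.5% of the solvent control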;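 also: AGP1-GFP fusion strain of S. cerevisiae within a five-strain barcoded multiplex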). Conditions: 3 h, at 10 µM, stronger effect = higher value.
The nature of experiment [6]: reduced mouse 2C T cell binding to pMHC/ICAM-1 vesicles – MLPCN validation set, flow cytometry, LFA-1/ICAM-1 modulator project, pilot screen (AID 2523;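 active = response below a set limit, under 55% cells CD8-positive and vesicle-bound, and CD8 cells' 90th-percentile brightness under 279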;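 as to vesicle binding response: mean PE anti-B7-1 fluorescence of CD8+ cells relative to row control; 100% = QL9-loaded vesicles with DMSO vehicle in the same plate row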). To be noted: 2C mouse CD8+ T cells, at 7 µM, stronger effect = lower value; double positive events: measured here: CD8+/vesicle+ event percentage.
Experiment [7] addresses Integrin beta-1 (Homo sapiens) + Integrin alpha-4 (Homo sapiens) (UniProt P13612+P05556). The experiment in a line: alpha4beta1 integrin LIBS antibody binding reduction – U937 cells, HUTS-21 mAb, flow cytometry, validation set, VLA-4 allosteric modulator project, pilot screen (AID 2674;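 active = inhibition above 50%, about 3 SD of the validation set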;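 also: antibody binding induced by the VLA-4 ligand LDV present at three times its Kd; 0% = LDV ligand with antibody and no compound and 100% = antibody without LDV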). Conditions: HUTS-21 LIBS mAb binding, at 6.7 µM, stronger effect = higher value, binding induced by LDV ligand.

The nature of experiment [8]: calorie-restriction mimetic ROS inhibitors, yeast – validation compound set, pilot screen (AID 2706;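 active = superoxide response below 65% of plate, a cut near 3 SD across the whole screen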;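 also: yeast exposed to compound for one week at 30 degrees C before staining; 100% = mean of all compound wells on the same plate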). To be noted: S. cerevisiae aging, superoxide DHE fluorescence; at 10 µM; stronger effect = lower value.
Experiment [9] deals with Beta-adrenergic receptor kinase 1 (Homo sapiens) (UniProt P25098). The experiment in a line: GRK2 binders displacing RNA aptamer, biochemical, validation, human GRK2, bead flow cytometry (AID 488806;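 active = aptamer binding inhibition above 30%, about 3 SD of noise from non-fluorescent compounds; inactive = inhibition at or below 30%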). Conditions: bead-bound GRK2, FAM-aptamer displacement, at 10 µM, stronger effect = higher value.
Experiment [10] has as its target Beta-2 adrenergic receptor (Homo sapiens) (UniProt P07550). As to the kind of experiment: agonist-induced loss of surface beta2AR – cell-based, FAP fluorogen, flow cytometry, validation set, pilot screen (AID 504459;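 active = percent response above 42, roughly 3 SD of non-fluorescent test compounds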;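 also: agonist-driven loss of surface beta2AR via internalization measured by FAP dye flow cytometry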). Conditions: Am2.2-beta2AR cells, at 10 µM, stronger effect = higher value.
For experiment [11], the target named is AP-2 complex subunit beta (Homo sapiens) (UniProt P63010). As to the kind of experiment: beta-arrestin/AP2 interaction blockers – biochemical, validation set, GST-AP2 beads, flow cytometry, pilot screen (AID 504541;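 active = inhibition above 54%, about 3 SD of non-fluorescent compounds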;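 also: AP2 carries R879A mutation and is captured from E. coli lysate; bead-bound FITC arrestin peptide fluorescence measuring arrestin peptide binding to AP2; 0% = DMSO wells and 100% = excess unlabeled arrestin peptide control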). To be noted: FITC arrestin peptide, at 10 µM, stronger effect = higher value, AP2 beta2 appendage fragment, R879A mutant.
Experiment [12] is described as follows: cytosolic pH regulators acting via V-ATPase – S. cerevisiae, pHLuorin, HTS validation (AID 504600; in the data active = response above about 15%;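 also: plate controls were DMSO for no effect and reference compound for full effect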). To be noted: V-ATPase proton transport, at 10 µM, stronger effect = higher value.
The test system of experiment [13] is anti-desmoglein-3 scFv antibody binding to human DSG3. As to the kind of experiment: blockers of pathogenic pemphigus antibody–desmoglein-3 binding – biochemical, validation compound set, bead-based, flow cytometry, pilot screen (AID 588368).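 Also: signal is the median channel fluorescence of bead-bound GFP antibody.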 Conditions: Protein G beads, DSG3-Fc, scFv-GFP binding, at 10 µM, stronger effect = lower value.
Experiment [14] is described as follows: Nile Red efflux blockade in pump-expressing yeast – validation compound set, multiplex, phenotypic, pilot screen (AID 588506;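 active = efflux inhibition above 0.42, the validation set average plus 4 SD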;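 also: Nile Red retained in cells so higher fluorescence means more efflux inhibition; 0 = negative control wells and 1 = enniatin B 25 µM full block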). Conditions: S. cerevisiae pump-expressing triplex, Nile Red efflux flow cytometry; at 10 µM; stronger effect = higher value; the pumps come from Candida albicans.
Experiment [15] addresses ATP-binding cassette sub-family B member 6 (Homo sapiens) (UniProt Q9NP58). The experiment in a line: blockers of ABCB6-driven porphyrin uptake – K562-ABCB6 cells, flow cytometry, validation set, pilot screen (AID 588550;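 active = inhibition above the screen-wide mean plus 3 SD, about 51%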;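 also: 0% = DMSO wells and 100% = benzethonium chloride 70 µM positive control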). Conditions: K562-ABCB6 porphyrin accumulation, 1 h, at 10 µM, stronger effect = higher value.
A short description of experiment [16]: AML differentiation inducers, ER-HoxA9 marrow cells – cell-based, GFP/MAC1 double positive, flow cytometry, validation set, primary screen (AID 588685;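 active = differentiation response of at least 50%, scaled between solvent and reference control, from cells with both markers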;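 also: compound exposure lasts four days before antibody staining and flow analysis; 0% = DMSO wells and 100% = 5 µM fulvestrant positive control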). Conditions: stronger effect = higher value, normalized: vehicle 0, fulvestrant 100.

Sequence of ATP-binding cassette sub-family B member 6 (Homo sapiens) (Q9NP58 whole entry, looked up): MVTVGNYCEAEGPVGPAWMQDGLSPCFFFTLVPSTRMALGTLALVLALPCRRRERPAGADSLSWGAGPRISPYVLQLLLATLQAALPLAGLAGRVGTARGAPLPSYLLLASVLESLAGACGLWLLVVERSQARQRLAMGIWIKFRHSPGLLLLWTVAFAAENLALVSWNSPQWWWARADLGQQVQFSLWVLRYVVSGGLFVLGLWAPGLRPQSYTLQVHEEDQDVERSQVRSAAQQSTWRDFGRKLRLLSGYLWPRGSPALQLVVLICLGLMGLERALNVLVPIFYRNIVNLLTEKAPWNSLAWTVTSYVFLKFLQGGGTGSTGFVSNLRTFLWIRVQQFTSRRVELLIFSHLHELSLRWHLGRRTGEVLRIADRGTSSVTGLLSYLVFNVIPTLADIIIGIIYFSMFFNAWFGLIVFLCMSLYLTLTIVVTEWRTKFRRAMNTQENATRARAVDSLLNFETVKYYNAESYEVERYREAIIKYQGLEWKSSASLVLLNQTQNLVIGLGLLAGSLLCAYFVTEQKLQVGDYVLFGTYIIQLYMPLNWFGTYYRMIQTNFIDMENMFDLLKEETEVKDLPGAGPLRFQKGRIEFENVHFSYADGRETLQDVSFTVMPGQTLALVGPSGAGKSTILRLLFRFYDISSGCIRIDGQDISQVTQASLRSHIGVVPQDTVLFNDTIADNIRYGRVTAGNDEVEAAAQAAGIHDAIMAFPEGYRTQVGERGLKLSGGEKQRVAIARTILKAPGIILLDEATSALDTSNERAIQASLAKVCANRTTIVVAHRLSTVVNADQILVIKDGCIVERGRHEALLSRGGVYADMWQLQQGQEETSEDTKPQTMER
Sequence of Beta-2 adrenergic receptor (Homo sapiens) (P07550 whole entry, looked up): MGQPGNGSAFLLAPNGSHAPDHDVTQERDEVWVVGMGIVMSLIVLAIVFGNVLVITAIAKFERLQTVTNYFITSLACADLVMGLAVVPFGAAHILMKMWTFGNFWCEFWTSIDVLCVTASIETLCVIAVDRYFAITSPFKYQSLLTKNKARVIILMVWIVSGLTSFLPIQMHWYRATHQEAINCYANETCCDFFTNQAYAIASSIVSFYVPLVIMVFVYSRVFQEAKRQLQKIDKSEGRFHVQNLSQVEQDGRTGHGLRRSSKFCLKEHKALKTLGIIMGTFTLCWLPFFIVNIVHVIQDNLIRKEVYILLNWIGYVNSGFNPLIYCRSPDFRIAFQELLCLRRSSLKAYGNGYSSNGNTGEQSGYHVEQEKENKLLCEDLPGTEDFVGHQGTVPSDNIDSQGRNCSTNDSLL
Sequence of AP-2 complex subunit beta (Homo sapiens) (P63010 whole entry, looked up, the tested form may be a part, one chain of several): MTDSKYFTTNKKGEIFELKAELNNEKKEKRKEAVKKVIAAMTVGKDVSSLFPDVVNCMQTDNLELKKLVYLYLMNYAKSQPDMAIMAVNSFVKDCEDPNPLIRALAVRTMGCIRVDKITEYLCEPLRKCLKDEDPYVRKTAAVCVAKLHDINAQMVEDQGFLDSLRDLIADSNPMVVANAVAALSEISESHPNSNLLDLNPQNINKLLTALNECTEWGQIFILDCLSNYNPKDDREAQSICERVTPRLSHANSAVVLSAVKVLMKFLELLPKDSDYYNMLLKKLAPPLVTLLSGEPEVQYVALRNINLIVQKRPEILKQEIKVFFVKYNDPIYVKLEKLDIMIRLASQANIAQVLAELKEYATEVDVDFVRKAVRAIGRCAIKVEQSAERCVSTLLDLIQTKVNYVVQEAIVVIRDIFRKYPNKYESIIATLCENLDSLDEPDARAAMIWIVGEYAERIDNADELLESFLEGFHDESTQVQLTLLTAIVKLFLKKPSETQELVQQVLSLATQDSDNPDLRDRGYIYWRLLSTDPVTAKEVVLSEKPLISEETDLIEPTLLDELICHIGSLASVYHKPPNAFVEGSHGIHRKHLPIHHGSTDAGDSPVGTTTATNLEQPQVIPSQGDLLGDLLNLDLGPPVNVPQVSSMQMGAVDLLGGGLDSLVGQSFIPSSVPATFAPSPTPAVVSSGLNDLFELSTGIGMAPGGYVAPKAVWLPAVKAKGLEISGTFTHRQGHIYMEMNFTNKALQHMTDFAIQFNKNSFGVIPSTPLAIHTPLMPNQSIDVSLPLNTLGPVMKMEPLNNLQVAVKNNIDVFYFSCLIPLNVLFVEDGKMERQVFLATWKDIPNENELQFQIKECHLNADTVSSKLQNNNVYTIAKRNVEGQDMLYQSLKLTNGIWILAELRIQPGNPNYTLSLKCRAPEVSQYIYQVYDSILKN
Sequence of Beta-adrenergic receptor kinase 1 (Homo sapiens) (P25098 whole entry, looked up): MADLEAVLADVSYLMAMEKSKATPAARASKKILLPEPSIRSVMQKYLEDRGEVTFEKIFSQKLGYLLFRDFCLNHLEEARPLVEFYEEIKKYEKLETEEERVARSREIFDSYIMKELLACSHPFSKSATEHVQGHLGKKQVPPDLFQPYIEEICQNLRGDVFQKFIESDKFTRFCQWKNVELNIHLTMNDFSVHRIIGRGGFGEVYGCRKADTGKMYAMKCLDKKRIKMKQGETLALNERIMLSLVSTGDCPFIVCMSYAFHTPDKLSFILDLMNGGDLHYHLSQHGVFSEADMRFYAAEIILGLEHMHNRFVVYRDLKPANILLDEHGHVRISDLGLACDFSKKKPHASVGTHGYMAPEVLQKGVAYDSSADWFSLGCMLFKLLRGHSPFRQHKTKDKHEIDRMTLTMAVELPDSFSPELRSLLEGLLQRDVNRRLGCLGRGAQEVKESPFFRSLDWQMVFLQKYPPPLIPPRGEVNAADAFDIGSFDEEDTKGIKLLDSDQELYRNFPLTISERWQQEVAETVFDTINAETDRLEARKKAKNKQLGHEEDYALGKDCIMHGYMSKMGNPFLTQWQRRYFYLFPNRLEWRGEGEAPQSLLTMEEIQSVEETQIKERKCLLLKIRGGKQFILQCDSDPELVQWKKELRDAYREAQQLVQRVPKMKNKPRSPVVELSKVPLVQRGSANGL
Sequence of Integrin beta-1 (Homo sapiens) + Integrin alpha-4 (Homo sapiens) (P05556 whole entry, looked up): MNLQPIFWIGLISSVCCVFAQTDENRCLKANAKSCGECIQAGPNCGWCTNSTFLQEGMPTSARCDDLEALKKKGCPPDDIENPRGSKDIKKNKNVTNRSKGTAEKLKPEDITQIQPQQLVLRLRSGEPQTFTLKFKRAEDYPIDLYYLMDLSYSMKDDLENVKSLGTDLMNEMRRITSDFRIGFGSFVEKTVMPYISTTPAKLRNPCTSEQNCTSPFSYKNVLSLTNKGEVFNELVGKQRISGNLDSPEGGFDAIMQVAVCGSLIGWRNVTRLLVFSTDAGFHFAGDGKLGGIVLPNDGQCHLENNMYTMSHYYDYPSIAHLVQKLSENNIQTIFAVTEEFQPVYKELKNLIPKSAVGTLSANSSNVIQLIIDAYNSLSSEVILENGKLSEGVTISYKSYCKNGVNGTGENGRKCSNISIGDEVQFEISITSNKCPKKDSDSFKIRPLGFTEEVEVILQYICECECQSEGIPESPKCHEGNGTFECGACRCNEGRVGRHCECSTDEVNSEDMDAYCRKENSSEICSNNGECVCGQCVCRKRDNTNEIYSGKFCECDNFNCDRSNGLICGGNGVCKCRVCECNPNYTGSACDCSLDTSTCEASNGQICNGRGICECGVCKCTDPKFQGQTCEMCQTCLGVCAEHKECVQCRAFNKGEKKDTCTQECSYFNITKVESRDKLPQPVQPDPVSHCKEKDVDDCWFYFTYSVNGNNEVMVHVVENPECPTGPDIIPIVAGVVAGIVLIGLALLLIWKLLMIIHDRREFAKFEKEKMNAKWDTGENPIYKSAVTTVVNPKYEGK
Sequence of Integrin beta-1 (Homo sapiens) + Integrin alpha-4 (Homo sapiens) (P13612 whole entry, looked up): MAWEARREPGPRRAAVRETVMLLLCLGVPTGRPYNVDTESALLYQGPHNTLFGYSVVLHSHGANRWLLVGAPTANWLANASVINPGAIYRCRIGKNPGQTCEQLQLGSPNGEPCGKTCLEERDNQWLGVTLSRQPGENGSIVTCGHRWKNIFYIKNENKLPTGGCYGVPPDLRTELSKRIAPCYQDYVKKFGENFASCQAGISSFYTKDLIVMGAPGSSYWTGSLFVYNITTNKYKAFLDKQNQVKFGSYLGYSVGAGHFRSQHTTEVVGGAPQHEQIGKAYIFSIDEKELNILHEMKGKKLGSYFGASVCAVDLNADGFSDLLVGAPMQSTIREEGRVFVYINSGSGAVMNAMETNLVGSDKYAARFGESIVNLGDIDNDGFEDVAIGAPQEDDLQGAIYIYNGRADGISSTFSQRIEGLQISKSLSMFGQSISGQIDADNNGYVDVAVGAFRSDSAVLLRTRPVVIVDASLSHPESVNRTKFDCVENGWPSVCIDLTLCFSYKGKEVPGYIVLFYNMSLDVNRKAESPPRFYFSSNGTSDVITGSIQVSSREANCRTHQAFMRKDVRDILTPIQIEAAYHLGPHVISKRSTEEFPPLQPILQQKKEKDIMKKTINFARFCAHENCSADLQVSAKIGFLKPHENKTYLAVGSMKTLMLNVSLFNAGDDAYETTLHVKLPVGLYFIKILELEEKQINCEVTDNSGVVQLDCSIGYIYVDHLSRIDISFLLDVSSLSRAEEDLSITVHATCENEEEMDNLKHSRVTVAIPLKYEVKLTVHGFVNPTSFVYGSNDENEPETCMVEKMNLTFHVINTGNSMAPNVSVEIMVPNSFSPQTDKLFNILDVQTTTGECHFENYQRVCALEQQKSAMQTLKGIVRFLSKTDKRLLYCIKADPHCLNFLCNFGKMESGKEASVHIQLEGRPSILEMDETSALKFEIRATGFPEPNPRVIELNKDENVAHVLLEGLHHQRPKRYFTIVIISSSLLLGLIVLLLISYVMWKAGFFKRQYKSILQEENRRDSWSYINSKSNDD

Consider `CC(C)(C)C(=O)N1CCCC1C(=O)O` (stereo not drawn), for which, in experiment [1], the percent of DMSO control GFP is 104% (inactive). For the same molecule, the GFP response vs DMSO in experiment [2] is 96.6% (inactive); in experiment [4] it was 99.5% (inactive). The percent response of DMSO control in experiment [3] was 99% (inactive). Further, in [5], the GFP response, % of DMSO was 106% (inactive). For the same molecule, the double positive events in [6] worked out at 65.6%. The vesicle binding response in experiment [6] was 141% (inactive). Further, the inhibition in experiment [7] is 4.84% (inactive); in experiment [11], -2.34% (inactive); in experiment [15], 2% (inactive). In experiment [8], the superoxide response (% of plate) was 95.6% (inactive). The aptamer binding inhibition in [9] is 11% (inactive). For the same molecule, the response is -4.87% (inactive) in experiment [10] and -11% (inactive) in experiment [12]. Further, in experiment [13], the binding (% of control) was 103% (inactive). The efflux inhibition (fraction of control) in experiment [14] is -0.04 (inactive). Besides, the differentiation response in experiment [16] is 11.8% (inactive).
Regarding `NC(N)=N/N=C/c1cccc(Cl)c1Cl`, the percent of DMSO control GFP in experiment [1] was 104% (inactive). For the same molecule, the GFP response vs DMSO in [2] was 96.3% (inactive); in experiment [4] it was 103% (inactive). The percent response of DMSO control in experiment [3] is 98.6% (inactive). Further, the GFP response, % of DMSO in experiment [5] was 98.8% (inactive). The double positive events in [6] was 66.1%. In [6], the vesicle binding response was 157% (inactive). For the same molecule, the inhibition is 9.13% (inactive) in [7], 14.4% (inactive) in experiment [11] and 4% (inactive) in experiment [15]. Further, the superoxide response (% of plate) in experiment [8] was 97.9% (inactive). In addition, the aptamer binding inhibition in experiment [9] is -3% (inactive). Besides, the response was 22.4% (inactive) in experiment [10] and -0.64% (inactive) in [12]. Besides, the binding (% of control) in experiment [13] was 102% (inactive). For the same molecule, the efflux inhibition (fraction of control) in [14] was -0.24 (inactive). In addition, the differentiation response in experiment [16] is -18.4% (inactive).
Take `Cn1c(=S)n(C)c2ccccc21`: in experiment [1], the percent of DMSO control GFP was 99.2% (inactive). Moreover, the GFP response vs DMSO in experiment [2] is 104% (inactive); in experiment [4] it was 110% (inactive). The percent response of DMSO control in experiment [3] was 94.4% (inactive). In addition, the GFP response, % of DMSO in experiment [5] is 104% (inactive). The same molecule came in with a double positive events in [6] of 61.4%. Also, the vesicle binding response in [6] is 264% (inactive). Further, the inhibition in experiment [7] was 16.8% (inactive); in [11], 0.89% (inactive); in experiment [15], 7% (inactive). Further, the superoxide response (% of plate) in [8] was 104% (inactive). In addition, the aptamer binding inhibition in experiment [9] is 3% (inactive). For the same molecule, the response in experiment [10] was 25.9% (inactive); in experiment [12], -1.79% (inactive). Also, the binding (% of control) in experiment [13] is 105% (inactive). For the same molecule, the efflux inhibition (fraction of control) in [14] was 0.08 (inactive). Also, in experiment [16], the differentiation response was -4% (inactive).
With `Cc1ccc(C(=O)COC(=O)c2cnccn2)cc1[N+](=O)[O-]`, the percent of DMSO control GFP in [1] is 99.1% (inactive). The figures for the GFP response vs DMSO in experiment [2] and in [4] were 99.6% (inactive) and 82% (inactive), respectively. Also, the percent response of DMSO control in experiment [3] was 110% (inactive). In addition, in experiment [5], the GFP response, % of DMSO is 82.5% (inactive). The double positive events in [6] stood at 58.1%. Further, the vesicle binding response in experiment [6] is 226% (inactive). The inhibition is -18.2% (inactive) in [7], -6.78% (inactive) in [11] and 12% (inactive) in experiment [15]. The superoxide response (% of plate) in experiment [8] is 97.6% (inactive). The aptamer binding inhibition in experiment [9] was 4% (inactive). For the same molecule, the response in experiment [10] was -3.42% (inactive); in [12], -1.08% (inactive). In [13], the binding (% of control) is 103% (inactive). The efflux inhibition (fraction of control) in experiment [14] was 0.01 (inactive). In addition, the differentiation response in [16] was -21.6% (inactive).
